The values below come from PMC10726135, “HNF4α isoforms regulate the circadian balance between carbohydrate and lipid metabolism in the liver”.

The full ranking holds about 18,000 sequences; the median of “log2 normalized intensity” is about 0.39, and the highest 2% start at about 6.6. The entries come from a sample that favours the highest values as a whole.

The experiment concerns the target T1, HNF4alpha2 (COS-7 nuclear extract) (Homo sapiens, UniProt P41235 1-474).
T1 sequence: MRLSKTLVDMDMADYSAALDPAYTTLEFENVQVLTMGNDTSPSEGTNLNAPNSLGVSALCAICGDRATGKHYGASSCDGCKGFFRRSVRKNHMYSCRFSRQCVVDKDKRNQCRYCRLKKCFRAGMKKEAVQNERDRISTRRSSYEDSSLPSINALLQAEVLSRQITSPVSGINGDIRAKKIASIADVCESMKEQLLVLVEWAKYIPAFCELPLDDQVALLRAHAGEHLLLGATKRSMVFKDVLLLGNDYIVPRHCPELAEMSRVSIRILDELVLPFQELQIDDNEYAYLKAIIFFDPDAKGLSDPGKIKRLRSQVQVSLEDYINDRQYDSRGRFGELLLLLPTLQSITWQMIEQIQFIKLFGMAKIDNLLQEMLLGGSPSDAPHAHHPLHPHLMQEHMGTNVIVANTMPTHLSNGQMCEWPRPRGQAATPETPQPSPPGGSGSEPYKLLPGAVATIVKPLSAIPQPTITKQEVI
Nature of the experiment: protein-binding microarray; COS-7 nuclear extract on double-stranded Agilent 4x180k PBM; binding buffer, salt, pH and temperature not given in the material; high values mean tight binding. As to conditions: chain copies: 2; label: 3' end of strand 1 on the slide; dsDNA, one strand shown. In outline: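 A custom Agilent SurePrint G3 4x180k array, spotted in quadruplicate with ~44,000 test sequences as ~60-nt oligonucleotides made double-stranded, was incubated with nuclear extracts. The extracts came from COS-7 cells transiently transfected by CaPO4 with a human HNF4α isoform expression vector. Bound HNF4α was imaged on an Agilent G2565CA scanner at 2-µm resolution, and the binding signal was taken as Agilent software's background-corrected, normalized gProcessedSignal.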
For “TTCTGCCCCTTGCTCCTGCTTGCTGGCTTTGCCTAGGGAGATTAGAGTATCGGTCGA”, the binding signal was found to be 1.2 log2 normalized intensity.
Regarding “GGCCTCCCCATCCTCATGACAGTACCTCTCGCCTAGGGAGATTAGAGTATCGGTCGA”, the binding signal was 2.32 log2 normalized intensity.
Consider “TGCCCTTTGCCTGGTGATCTTTGTTAGACCGCCTAGGGAGATTAGAGTATCGGTCGA”, for which the binding signal was 2.7 log2 normalized intensity.
With “ACGTCAGAACTGTCCTTTAACCTCCCTGCAGCCTAGGGAGATTAGAGTATCGGTCGA”, the binding signal was 1.99 log2 normalized intensity.
With “TGGCTGGCGGCTAGTGTACAGGTGACCTTTGCCTAGGGAGATTAGAGTATCGGTCGA”, the binding signal is 7.2 log2 normalized intensity.
The result for “GGAGGACTTTGGAATGGCAGTGCTTGTCCAGCCTAGGGAGATTAGAGTATCGGTCGA” reads 1.83 log2 normalized intensity; that for “AGCCCTTATATCCACATGGGTCCAAAGTTCGCCTAGGGAGATTAGAGTATCGGTCGA”, 8.54 log2 normalized intensity.
For “GGCCCATTTTCCCATGGTCTGTAGAAGGCGGCCTAGGGAGATTAGAGTATCGGTCGA”, the binding signal is 0.306 log2 normalized intensity.
In the case of “AAGTTGGAATTTGGGTGATCCTGGTAGCAGGCCTAGGGAGATTAGAGTATCGGTCGA”, the binding signal was 0.0957 log2 normalized intensity.
Take “ATGAGATACCCATTCACATGACCTTTGTCCGCCTAGGGAGATTAGAGTATCGGTCGA”: the binding signal turned out to be 8.34 log2 normalized intensity.
Consider “ACTTTGCCCTTTTTTTCTCTCCCCTTTTAAGCCTAGGGAGATTAGAGTATCGGTCGA”, for which the binding signal came out at 2.54 log2 normalized intensity.
In the case of “GGGCATGGACTTTGGAATTAAGGAGATTTGGCCTAGGGAGATTAGAGTATCGGTCGA”, the binding signal was 4.96 log2 normalized intensity.
Regarding “CGCTCTGAGTGACCTTTCACCCGCGCCCAGGCCTAGGGAGATTAGAGTATCGGTCGA”, the binding signal was 5.48 log2 normalized intensity.
The result for “CAGAGAGAAGCCACTGCGACCTTTGCCCTCGCCTAGGGAGATTAGAGTATCGGTCGA” reads 9.89 log2 normalized intensity; that for “TGCAGTATGCCCCCCCACCCCACACACACAGCCTAGGGAGATTAGAGTATCGGTCGA”, 6.7 log2 normalized intensity; that for “GTAACCTCAAAGGAGGTCAGAACTGTGGACGCCTAGGGAGATTAGAGTATCGGTCGA”, 1.22 log2 normalized intensity.
With “TTTGAAAGAAAGAGACCTTTACCCTGACCTGCCTAGGGAGATTAGAGTATCGGTCGA”, the binding signal was found to be 3.55 log2 normalized intensity.
Regarding “TGGGCTCGGCGCTCCGCTTACTCGGCCTGGGCCTAGGGAGATTAGAGTATCGGTCGA”, the binding signal came to -0.994 log2 normalized intensity.
In the case of “TTGCCCACATTCACACAATCAGTGTGTTGAGCCTAGGGAGATTAGAGTATCGGTCGA”, the binding signal was determined as -0.0239 log2 normalized intensity.
With “CCTCTGTCTCTCAGGCACAGCTCGACCTTTGCCTAGGGAGATTAGAGTATCGGTCGA”, the binding signal stood at 5.94 log2 normalized intensity.
In the case of “CTTTGAGAAAGCAAAGTCCCTGGGGACAGGGCCTAGGGAGATTAGAGTATCGGTCGA” it was -0.0595 log2 normalized intensity; in that of “ACCTTTGACCCTTCTCTGGGAGAAAGGGAGGCCTAGGGAGATTAGAGTATCGGTCGA”, 2.99 log2 normalized intensity.
The result for “TGGACATTGGCCCTTTGACCTTTAATCAAGGCCTAGGGAGATTAGAGTATCGGTCGA” reads 6.47 log2 normalized intensity; that for “CCTCAATGCTATCTCCCAGTTCTTTTGACCGCCTAGGGAGATTAGAGTATCGGTCGA”, 2.52 log2 normalized intensity.
Consider “ACAAATGAGGGGACAAAGTTCGTGGAAAGTGCCTAGGGAGATTAGAGTATCGGTCGA”, for which the binding signal was 2.91 log2 normalized intensity.
On to “CTGTGCTTTGTTTACTTAACCTTTGATCATGCCTAGGGAGATTAGAGTATCGGTCGA”, for which the binding signal was determined as 7.05 log2 normalized intensity.
Turning to “CAGATGGATTGATAGACTTATCTCAGCCTGGCCTAGGGAGATTAGAGTATCGGTCGA”, the binding signal was -0.761 log2 normalized intensity.
The result for “TCACAGGTTCCAGCATGGACTTCACAGCCTGCCTAGGGAGATTAGAGTATCGGTCGA” reads -0.535 log2 normalized intensity; that for “CTATCACTGTCTAGCTGTGTAACCCTGGACGCCTAGGGAGATTAGAGTATCGGTCGA”, 1.48 log2 normalized intensity; that for “TTTTTTCAAGTGTTAGCTGTTTCCAAATATGCCTAGGGAGATTAGAGTATCGGTCGA”, 1.42 log2 normalized intensity.
For the sequence “TTAGGATGACCTTTAGATTCTTACAGGCAAGCCTAGGGAGATTAGAGTATCGGTCGA”, the binding signal was 3.63 log2 normalized intensity.
With “CTTCTGTTCAGGAGTTGTCTGTCCAGTTCAGCCTAGGGAGATTAGAGTATCGGTCGA”, the binding signal was 1.56 log2 normalized intensity.
For “CTGGAGTCCAAAGGTCAGCAAGCCTGGAGTGCCTAGGGAGATTAGAGTATCGGTCGA”, the binding signal was 6.88 log2 normalized intensity.
As for “GAGTGTCCTGCCCCCTGGAGGAGTGAGGGAGCCTAGGGAGATTAGAGTATCGGTCGA”, the binding signal is 1.34 log2 normalized intensity.
In the case of “TAACCCTACAGTCCTGCCACATCCCCCACAGCCTAGGGAGATTAGAGTATCGGTCGA” it was 4.26 log2 normalized intensity.
With “ACCAGGGGGCAGAGTGAGCAGCACTTTTGGGCCTAGGGAGATTAGAGTATCGGTCGA”, the binding signal amounted to -0.845 log2 normalized intensity.
Regarding “CGCCGGGCGCCGCTCTGAGTGACCTTTCACGCCTAGGGAGATTAGAGTATCGGTCGA”, the binding signal amounted to 4.57 log2 normalized intensity.
Regarding “GAACTTTGACCACCTACTGTTTGTGCAGAGGCCTAGGGAGATTAGAGTATCGGTCGA”, the binding signal turned out to be 4.13 log2 normalized intensity.
Turning to “TCTACACTGCTTACCCTGCAGTGTGACCTTGCCTAGGGAGATTAGAGTATCGGTCGA”, the binding signal is 4.19 log2 normalized intensity.
Consider “CTTTGCCCCCAGCCTCTCACAGTAGCCCAGGCCTAGGGAGATTAGAGTATCGGTCGA”, for which the binding signal was 4.6 log2 normalized intensity.
As for “GGGCAGCCCGTGTGGGCGGGTGCAGCTTCCGCCTAGGGAGATTAGAGTATCGGTCGA”, the binding signal came to -0.675 log2 normalized intensity.
On to “TCCCTTCCCCCCTCCTCATTGAGAGTTTTAGCCTAGGGAGATTAGAGTATCGGTCGA”, for which the binding signal was found to be 4.2 log2 normalized intensity.
For the sequence “AGAGCACATTCTTCCATATAACCCTTGAACGCCTAGGGAGATTAGAGTATCGGTCGA”, the binding signal was 3.6 log2 normalized intensity.
Regarding “TTTTTGGCCTTTACCCCTTGAGTTTGAACTGCCTAGGGAGATTAGAGTATCGGTCGA”, the binding signal was found to be 3.59 log2 normalized intensity.
Turning to “CAGTGGTAATGGAGCTGAAACTATAAACTTGCCTAGGGAGATTAGAGTATCGGTCGA”, the binding signal stood at -0.653 log2 normalized intensity.
As for “ACAGCCTTTTGAGTTTCTACCATAGACCCTGCCTAGGGAGATTAGAGTATCGGTCGA”, the binding signal came to 1.05 log2 normalized intensity.
In the case of “TTACCGGTGTGACTTTGGTTGGATTTCTTGGCCTAGGGAGATTAGAGTATCGGTCGA” it was 1.54 log2 normalized intensity; in that of “GGGACTAGCCTTATCTCAGATGAGACTTTGGCCTAGGGAGATTAGAGTATCGGTCGA”, 1.7 log2 normalized intensity.
Take “ACCACCTTCCCCCATCCCCAACAAAGCTCTGCCTAGGGAGATTAGAGTATCGGTCGA”: the binding signal worked out at 4.7 log2 normalized intensity.
Turning to “AGAGGGGGTTTGTTTTTTGCCCTTTGTACCGCCTAGGGAGATTAGAGTATCGGTCGA”, the binding signal worked out at 8.01 log2 normalized intensity.
“AACTTCTTATCACTTGGTGGACATGGTTCAGCCTAGGGAGATTAGAGTATCGGTCGA”: the binding signal was 2.02 log2 normalized intensity.
For the sequence “GTGATGACCCCATACTTCAGCAATTTCTTAGCCTAGGGAGATTAGAGTATCGGTCGA”, the binding signal is 1.12 log2 normalized intensity.
As to “GACCTTTGGACTTGATAGAGTTTAAGTCTTGCCTAGGGAGATTAGAGTATCGGTCGA”, the binding signal was determined as 6.99 log2 normalized intensity.
Turning to “GGGTGGGGTGCTGCCTTTCCTGTGACTTTTGCCTAGGGAGATTAGAGTATCGGTCGA”, the binding signal is 1.74 log2 normalized intensity.
